Whole data set: some 35,000 sequences, median “fluorescence intensity (a.u.)” near 10,000, cut for the highest 2% near 52,000. Only a selection was taken, and the highest values are over-represented in it overall.
The sequences below were run against T1, OsWOX13 (Oryza sativa, UniProt Q5QMM3 1-267) (assay: protein-binding microarray (RPBM); PBS, 2% BSA, 51.3 ng/ul salmon testes DNA, 50 uM zinc acetate, 200 nM TF, 25 C, 1 h; high values mean tight binding). Details: protein: recombinant; tags: N-terminal polyhistidine and DsRed monomer fusion (pET32a); label: CyDye5-dUTP incorporated in the synthesized complementary strand; 3' TTTTT single-stranded linker to array surface; dsDNA, one strand shown.
T1 sequence: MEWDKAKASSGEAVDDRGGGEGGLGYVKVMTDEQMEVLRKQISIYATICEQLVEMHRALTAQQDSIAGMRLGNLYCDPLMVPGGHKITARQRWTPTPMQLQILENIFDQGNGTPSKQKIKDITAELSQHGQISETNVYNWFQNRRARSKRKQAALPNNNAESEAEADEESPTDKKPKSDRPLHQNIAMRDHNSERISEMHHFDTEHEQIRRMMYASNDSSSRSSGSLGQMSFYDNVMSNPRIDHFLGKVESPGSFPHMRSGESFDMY
Procedure, shortened: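 In PBS with 2% BSA, salmon testes DNA and 50 µM zinc acetate, 200 nM protein was incubated on a custom Agilent array at 25 °C for 1 h and then washed off. The array had been made double-stranded by primer extension with Cy5-dUTP and blocked with 2% BSA. The proteins were transcription factors fused N-terminally to polyhistidine and DsRed, expressed in E. coli BL21-CodonPlus and purified on Ni–NTA. The binding signal is per-feature fluorescence intensity (arbitrary units) from an Axon 4000B scanner.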

Point of comparison: “TAATAATAATAATAATAATAATAATAATAACACATCGCACCGGAGTCACCTAGTGCAG”, binding signal 4120 fluorescence intensity (a.u.). Against it:
- TACTAATGATTTTATGTAGAACATCATCACATATCTTATACGGAGTCACCTAGTGCAG — higher, 15800 fluorescence intensity (a.u.)
- CCGTGCTGCATGATTGACCAAACAGACCATGTTGGTTTTGCGGAGTCACCTAGTGCAG — higher, 29000 fluorescence intensity (a.u.)
- CTGATGATTGGTCAGCAGAGAAGACAGGTGGGATATCGAGCGGAGTCACCTAGTGCAG — higher, 52900 fluorescence intensity (a.u.)
- GATTTATTGACATCTATATGAATATAGACATTGATAAAAGCGGAGTCACCTAGTGCAG — higher, 8710 fluorescence intensity (a.u.)
- TTCGAATCTCTGATTGGGAGTTCAGGTCAGAGACGTTCAGCGGAGTCACCTAGTGCAG — higher, 14700 fluorescence intensity (a.u.)
- TTGATTTGGTTGATTGCCTCCTTCGTTCGTCCACGCTCAACGGAGTCACCTAGTGCAG — higher, 57100 fluorescence intensity (a.u.)
- ATAACATTATCATTATAGACATTGATATATGAGATAATAGCGGAGTCACCTAGTGCAG — higher, 6010 fluorescence intensity (a.u.)
- TTCTATGATTGATTGGTCGATAGGAAGACATATAACAGCGCGGAGTCACCTAGTGCAG — higher, 65500 fluorescence intensity (a.u.)
- TGTTGATTTGCTACCCTTCCTTCCGTCCTCAACATTATCACGGAGTCACCTAGTGCAG — higher, 31600 fluorescence intensity (a.u.)
- TTGATTGCCTCAGGTGGTCCGGACACCGTCTCAACATCCACGGAGTCACCTAGTGCAG — higher, 17700 fluorescence intensity (a.u.)
- CTTTGACAGATTGGTGGGAGATAAGAGAAATGAGGAGGTGCGGAGTCACCTAGTGCAG — higher, 51900 fluorescence intensity (a.u.)
- GGTTTGATTGGTTGGAAACAGAGGGGTTCTACTGCTGCGACGGAGTCACCTAGTGCAG — higher, 55700 fluorescence intensity (a.u.)
- TTGCTATTTGTTGGTTTGATTTATTGCTACTGCAACAGATCGGAGTCACCTAGTGCAG — lower, 3880 fluorescence intensity (a.u.)
- CCCAATTAAATAATGCCAATTGGGTTTGATCTAATGCTGGCGGAGTCACCTAGTGCAG — higher, 15200 fluorescence intensity (a.u.)
- ATCAATCAATCAATCAATCAGCAAAGAGCATCCCAAACAACGGAGTCACCTAGTGCAG — higher, 33900 fluorescence intensity (a.u.)
- AAGGTTGTTAATTACAAACCATGTTTCGTACTACAACTCTCGGAGTCACCTAGTGCAG — higher, 4580 fluorescence intensity (a.u.)
- GTGACAAACTGACAACAGGTTGTTTAGTTTTCCATGATTACGGAGTCACCTAGTGCAG — higher, 4530 fluorescence intensity (a.u.)
- GAATCTATTAAGCCTAATTAATCCGTTATTATAGCAAATACGGAGTCACCTAGTGCAG — higher, 6470 fluorescence intensity (a.u.)
- AAGGCACGTTGATTGGACTAGTAGTACTACTACGTAGTAGCGGAGTCACCTAGTGCAG — higher, 18400 fluorescence intensity (a.u.)
- ACCATTGATGGTCCCAATTTAAAATATTTGGCCGAATCTTCGGAGTCACCTAGTGCAG — lower, 3840 fluorescence intensity (a.u.)
- AATAAAATAAATGATCAAATGAATTATGAAAACTCGTGACCGGAGTCACCTAGTGCAG — higher, 5260 fluorescence intensity (a.u.)
- GTCGAAAATTATATCGGAATTAGCAGAGTGTGGCATAGCACGGAGTCACCTAGTGCAG — higher, 4260 fluorescence intensity (a.u.)
- AGTAAAATGATTTGTAGTGTTAATAATAAAGAATAAATTACGGAGTCACCTAGTGCAG — higher, 10000 fluorescence intensity (a.u.)
- TACAAATAGACTTGAATAAATGTTTATCTATTTTGTGTTGCGGAGTCACCTAGTGCAG — higher, 16800 fluorescence intensity (a.u.)
- TGAGGAGCAATTAATGAGTTTGATGGACAGAGATAATAGCCGGAGTCACCTAGTGCAG — higher, 9490 fluorescence intensity (a.u.)
- ACGTTTAATTACGGGAAACCGGCTAAAACCCACCACACATCGGAGTCACCTAGTGCAG — higher, 6640 fluorescence intensity (a.u.)
- GTAGGAACACTAATTAATCACTCATTGATATGTGTAATCCCGGAGTCACCTAGTGCAG — higher, 14700 fluorescence intensity (a.u.)
- CTTAAATCATGATGATTTTATTGGTTGTTGGCATGCACAGCGGAGTCACCTAGTGCAG — higher, 30500 fluorescence intensity (a.u.)
- TTGCTAAATTGTTGTCTTGGTTGATATTTTAGATTTCTTGCGGAGTCACCTAGTGCAG — higher, 10000 fluorescence intensity (a.u.)
- TTTTACATGATTGGATGACAAAGCCTATTTCGTTTTGTTGCGGAGTCACCTAGTGCAG — higher, 53100 fluorescence intensity (a.u.)
- TCTGATTGACGGTGTTTGCAAGCAGAGTTCCTCTTCTTGGCGGAGTCACCTAGTGCAG — higher, 61500 fluorescence intensity (a.u.)
- AGGCACGGATTGATGCATTAATTTGGTTGCAATGTAGATGCGGAGTCACCTAGTGCAG — higher, 37500 fluorescence intensity (a.u.)
- CCGATGTTTGATTGTTCGTTTTATTTGAAAGCCTTTTATGCGGAGTCACCTAGTGCAG — higher, 20800 fluorescence intensity (a.u.)
- CTTGTCTTATTTGATTGTTGCATTTACATTTATGCAATTTCGGAGTCACCTAGTGCAG — higher, 9350 fluorescence intensity (a.u.)
- GTAAATTGGCATTGGTTTGATTTATGTTTGCAATGCAGCGCGGAGTCACCTAGTGCAG — higher, 58200 fluorescence intensity (a.u.)
- CCCTTGTTTCTGTTTTGATTGCAACCTAAGAGACTCTTGACGGAGTCACCTAGTGCAG — higher, 6270 fluorescence intensity (a.u.)
- AGAGTTCTGATTGAATTTGAACAGAAGCGGTGCTTTTGGACGGAGTCACCTAGTGCAG — higher, 38800 fluorescence intensity (a.u.)
- TTAATTATTTTGCTGACATGATTTGTTTTCATTTCGTTGACGGAGTCACCTAGTGCAG — higher, 24100 fluorescence intensity (a.u.)
- TCTTGATTGGTTGTTTTGGTTTGTTTCTTATTTATGTTTGCGGAGTCACCTAGTGCAG — higher, 54100 fluorescence intensity (a.u.)
- CATCTTTGACCGGTTAAATTAGATCCTGTTCTAGATGAGGCGGAGTCACCTAGTGCAG — lower, 3480 fluorescence intensity (a.u.)
- GCTTTCAATAAAACTTCATTAATTGAGGCTAAAATGTTACCGGAGTCACCTAGTGCAG — higher, 5100 fluorescence intensity (a.u.)
